High-throughput results from PubChem BioAssay.
TDP1 cell CPT – growth inhibition of DT40 Tdp1-/-;hTDP1 cells with camptothecin (screen for TDP1 inhibitors); chicken DT40 Tdp1-/-;hTDP1 cells + 20 nM CPT, ATP luminescence, 48 h; Potency, µM (top dose mostly 46.2 µM), hits mostly inhibitors; hit rate 12% among 420,000; AID 686979; also: nearly all actives have a fitted effect of over 55% in size
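Chicken DT40 Tdp1-/- cells complemented with human TDP1, 400 cells/well, exposed to compounds plus 20 nM camptothecin for at least 48 h at 37 C; viability read as ATP content by CellTiter-Glo luminescence.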
HT1080 IDH1KD tx – HT-1080 IDH1 knockdown cell toxicity (counter line); HT-1080 IDH1 knockdown viability, ATP luminescence, 48 h; Potency, µM (doses to about 46.1 µM), actives largely listed as cytotoxic; hit rate 2% among 360,000; AID 686971
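Using the IDH1-knockdown HT-1080 line run in the same batch and compound series as the NT line, viability after 48 h at 37 °C was determined by CellTiter-Glo luminescence and expressed as % activity.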
DT40 TDP1 no CPT – qHTS for Inhibitors of human tyrosyl-DNA phosphodiesterase 1 (TDP1): qHTS in cells in absence of CPT. AID 686978, 2013. DT40 Tdp1-/- hTDP1 cells, no CPT, ATP luminescence, 48 h. Potency, µM (top dose mostly 46.2 µM), most hits filed as inhibitors. hit rate 15% among 420,000; also: nearly all actives have a fitted effect of over 55% in size
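Luminescent ATP content (CellTiter-Glo) served as the growth readout. Knockout chicken DT40 cells expressing human TDP1 were exposed to compounds without camptothecin for a minimum 48 hr at 37 °C.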
HT1080NT lethal – kills 2HG-producing HT-1080-NT fibrosarcoma cells; HT-1080-NT fibrosarcoma viability, CellTiter-Glo ATP luminescence, 48 h; Potency, µM (titrated, usually from 46.1 µM), usual class: cytotoxic; hit rate 1.6% among 360,000; AID 686970;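 also: NT is the 2HG producing partner of a matched IDH1 knockdown line; nearly all actives have a fitted effect of over 55% in size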
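HT-1080-NT; 750 cells/well; 5% FBS RPMI; 48 h compound, 37 degrees C; CellTiter-Glo luminescence; curve fitting and curve-class assignment.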
IL-1B inflam inh – inhibitors of inflammasome signaling (IL-1 beta secretion); activity change, % at 57.5 µM; hit rate 4.7% among 360,000; AID 743279; THP-1 LPS/ATP IL-1B secretion, AlphaLISA, 16 h; stronger effect = lower value; in the data active = activity change below about -50%; inconclusive = mostly about -30% to -49%
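THP-1 cells pretreated 1 hr with compounds (up to 57.5 uM final), then stimulated with LPS (250 ng/mL final) plus ATP (1.25 mM final); secreted IL-1B measured by AlphaLISA after 16 hr, decreased signal indicating inhibition.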
Each line names hits and unclear results; the compound was inactive in the other large screens. Only some compounds are listed: those with a hit (about 19% of all), similar ones and a draw of the others. Unless noted, calls follow the shape of the dose curve; as a rule, active = well fitted curve in the direction sought with a large enough effect; inconclusive = small, poorly fitted or top-dose-only effect, or another doubt; inactive = no such curve, though single readings can be large; an effect the other way counts as inactive or inconclusive.

CN(CC(=O)Nc1ccc(F)cc1)C(=O)c1ccc(-c2ccc(F)cc2)o1	TDP1 cell CPT inconclusive, DT40 TDP1 no CPT 21µM
O=C(CSc1nc2ccccc2c(=O)n1Cc1ccco1)NCc1ccccc1	none
Clc1ccc(C=NNc2ccccn2)c(Cl)c1	HT1080 IDH1KD tx inconclusive
COc1ccccc1Cn1c(=S)[nH]c2cc(C(=O)NCC3CCCO3)ccc2c1=O (stereo unspecified)	TDP1 cell CPT inconclusive, DT40 TDP1 no CPT inconclusive
CCOC(=O)c1cc(-c2ccc(C)cc2)n(CCC(=O)Nc2ccc(C(C)C)cc2)c1C	TDP1 cell CPT 5.17µM, DT40 TDP1 no CPT 5.17µM (no result: HT1080 IDH1KD tx, HT1080NT lethal, IL-1B inflam inh)
CCOC(=O)c1c(NC(=O)COC(=O)c2nccnc2N)sc(C(=O)N(C)C)c1C	DT40 TDP1 no CPT inconclusive
Cn1nc([N+](=O)[O-])nc1Sc1nnc(-c2ccccc2)o1	TDP1 cell CPT 5.17µM, HT1080 IDH1KD tx inconclusive, DT40 TDP1 no CPT 4.61µM, HT1080NT lethal inconclusive, IL-1B inflam inh -95.7
Cc1nc2ccccc2c2c1CC(C(C)(Cl)Br)O2 (stereo unspecified)	TDP1 cell CPT 6.5µM, HT1080 IDH1KD tx inconclusive, DT40 TDP1 no CPT 3.7µM, HT1080NT lethal inconclusive
CCOc1ccc(-n2c(Cc3ccccc3)nnc2SCc2nc(-c3ccccc3OC)no2)cc1	TDP1 cell CPT inconclusive, DT40 TDP1 no CPT 16µM (no result: HT1080 IDH1KD tx, HT1080NT lethal, IL-1B inflam inh)
O=C(Nc1ccc(F)cc1F)C1CCCN1S(=O)(=O)c1cccc2nsnc12 (stereo unspecified)	DT40 TDP1 no CPT inconclusive
Cc1nc2nc(N)nc(OCc3ccccc3)c2nc1C	none
Cc1ccc2oc(-c3cccc(NC(=O)c4ccc(N5CCC(C)CC5)c([N+](=O)[O-])c4)c3)nc2c1	TDP1 cell CPT 18µM, DT40 TDP1 no CPT 7.3µM (no result: HT1080 IDH1KD tx, HT1080NT lethal, IL-1B inflam inh)
CC(=O)Oc1ccc2nc(/C=C/c3ccccc3)oc(=O)c2c1	none
CCN(C(=O)CSc1nc(C)c(C)c(C)n1)C1CCS(=O)(=O)C1 (stereo unspecified)	none
Cc1ccc2oc(-c3ccc(NC(=O)CC(C)C)cc3)nc2c1	none
Cc1ccccc1CSCC(=O)NNC(=S)NCC1CCCO1 (stereo unspecified)	DT40 TDP1 no CPT inconclusive
CN1CC(C(=O)Nc2ccc(F)c(Cl)c2)CC1=O (stereo unspecified)	none
COc1ccc(/C=C2\SC(=S)N(CCC(=O)N(CCO)c3ccccc3)C2=O)cc1OC	TDP1 cell CPT inconclusive, DT40 TDP1 no CPT inconclusive
O=C(OCc1ccccc1)C1CCCN1C(=O)c1ccccc1[N+](=O)[O-] (stereo unspecified)	TDP1 cell CPT 15µM, HT1080 IDH1KD tx inconclusive, DT40 TDP1 no CPT 16µM, IL-1B inflam inh -63
CCCCC(=O)NC(c1ccc(C(C)C)cc1)c1ccc2cccnc2c1O (stereo unspecified)	TDP1 cell CPT 5.8µM, HT1080 IDH1KD tx inconclusive, DT40 TDP1 no CPT 3.3µM, HT1080NT lethal inconclusive
CCN(CC)C(=O)c1ccc2c(=O)n(Cc3ccc4c(c3)OCO4)c(=S)[nH]c2c1	TDP1 cell CPT 15µM, DT40 TDP1 no CPT 21µM
Oc1ccccc1-c1nc2ccccc2nc1-c1ccccc1	TDP1 cell CPT inconclusive, DT40 TDP1 no CPT inconclusive
COC(=O)[C@@H](NC(=O)N(C1CCCCC1)C1CCCCC1)C(C)C	TDP1 cell CPT 11.2µM, DT40 TDP1 no CPT 12.6µM
Cc1ccc(CN2C(=O)CCC2C(=O)N2CCN(c3ccc(F)cc3)CC2)cc1 (stereo unspecified)	none
O=C(Cn1cnc([N+](=O)[O-])n1)N/N=C/c1cc(Cl)ccc1O	TDP1 cell CPT 4.6µM, HT1080 IDH1KD tx inconclusive, DT40 TDP1 no CPT 7.3µM, HT1080NT lethal inconclusive
CCCCCc1c(-c2ccc(F)cc2)ncn1CCc1ccccc1OC	TDP1 cell CPT 9.2µM, HT1080 IDH1KD tx inconclusive, DT40 TDP1 no CPT 18.4µM, HT1080NT lethal inconclusive, IL-1B inflam inh -50.8
O=C(C1=C(O)C(=O)N(CC2CCCO2)C1c1cccc(O)c1)c1ccco1 (stereo unspecified)	none
CN(C)S(=O)(=O)c1ccc(C(=O)OCC(=O)Nc2ccc3c(c2)OCO3)cc1	none
COc1ccc(NC(=O)CSCC(=O)Nc2ccccc2N2CCCCC2)cc1	TDP1 cell CPT inconclusive, DT40 TDP1 no CPT 29.1µM
COc1cc(CN2CCCC(n3cc(C(=O)N4CCCC4)nn3)C2)cc(OC)c1 (stereo unspecified)	none (no result: HT1080 IDH1KD tx, HT1080NT lethal, IL-1B inflam inh)
CC(C)(C)c1ccc(-n2ncc3c2CCCC3NC(=O)CCN2CCCO2)cc1 (stereo unspecified)	TDP1 cell CPT 23µM, DT40 TDP1 no CPT inconclusive
